This passage reports growth results from PubChem BioAssay (NCI).

Among the test systems are T-47D breast; BT-549 breast; MDA-MB-435 melanoma; SW-620 colon; MCF7 breast; HCT-116 colon; HCC-2998 colon; KM12 colon.
Holding throughout (test): NCI-60 one-dose screen, 48 h (100 = growth as untreated, 0 = no growth, -100 = all killed)
Holding throughout (details): 10 µM unless noted

The panel holds about 83,000 compounds, 20% with a hit somewhere; the sample as a whole holds those more often.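 Activity criterion: percent growth below 10, measured after cells in 96-well plates were exposed to a single compound concentration for 48 hours.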 A number with no mark means an inactive call. Activity calls are given as the source filed them.

Turning to `Cn1cc(-c2nnc(-c3ccccc3)s2)c2cc(Br)cnc21`, the growth with T-47D breast was 44%; in the assay with BT-549 breast, 104%; in the assay on MDA-MB-435 melanoma, 92.6%; in the assay with SW-620 colon, 82.5%; with MCF7 breast, 40.5%; with HCT-116 colon, 108%. The growth is 101% with HCC-2998 colon and 87.6% with KM12 colon.

On to `CCOC(=O)C(c1ccccc1)N1C(=O)c2ccccc2C1=O` (configuration not stated), for which the growth is 97.3% in the assay with T-47D breast; 90.3% with BT-549 breast; 93.1% with MDA-MB-435 melanoma; 97.4% in the assay on SW-620 colon; 91.4% in the assay on MCF7 breast; 98.5% in the assay on HCT-116 colon. Further, the figures for the growth in the assay with HCC-2998 colon and with KM12 colon were 98.4% and 98.8%, respectively.

For the compound `CC1(C)NCCC[C@]2(C)[C@H]3C=CC4=C5C[C@](C)(CO)CC[C@]5(C)CC[C@@]4(C)[C@]3(C)CC[C@@H]12`, the growth was -63.9% [100 µM] (active) in the assay with T-47D breast; -87.9% [100 µM] (active) in the assay on BT-549 breast; -95.6% [100 µM] (active) in the assay on MDA-MB-435 melanoma; -80.7% [100 µM] (active) in the assay with SW-620 colon; -70.7% [100 µM] (active) in the assay with MCF7 breast; -77.4% [100 µM] (active) in the assay with HCT-116 colon. The growth in the assay on HCC-2998 colon is -78.8% [100 µM] (active); in the assay with KM12 colon it was -85.5% [100 µM] (active).

Turning to `O=C(Nc1ccc(CN2CCOCC2)c(C(F)(F)F)c1)c1nc2ccc3[nH]ncc3c2c2c1CCCC2`, the growth with T-47D breast was 62.6%; in the assay with BT-549 breast, 136%; in the assay with MDA-MB-435 melanoma it was 96.6%; with SW-620 colon it was 99.4%; in the assay with MCF7 breast, 83.1%; in the assay with HCT-116 colon, 79.4%. The growth was 116% in the assay with HCC-2998 colon and 83.9% in the assay with KM12 colon.

`C=CCc1nc2ccccc2s1`: the growth in the assay on T-47D breast is 75.5%; in the assay with BT-549 breast, 101%; with MDA-MB-435 melanoma, 116%; in the assay on SW-620 colon, 98.9%; with MCF7 breast, 40.6%; in the assay with HCT-116 colon, 104%. In addition, the growth in the assay with HCC-2998 colon was 114%; in the assay with KM12 colon it was 107%.

For the compound `CCOC(=O)c1cc(C#N)n2ncc3ccccc3c12`, the growth in the assay on T-47D breast is 92.2%; in the assay with BT-549 breast it was 91.5%; in the assay with MDA-MB-435 melanoma it was 103%; in the assay with SW-620 colon, 98%; with MCF7 breast, 87.2%; in the assay on HCT-116 colon, 90.8%. The growth in the assay on HCC-2998 colon was 104%; in the assay on KM12 colon, 102%.

For the compound `O=C1Cc2c(sc3c(F)cccc23)C(c2ccccc2[N+](=O)[O-])N1` (configuration not stated), the growth in the assay with T-47D breast is 78.6%; in the assay with BT-549 breast it was 99.6%; with MDA-MB-435 melanoma, 108%; with SW-620 colon, 79.3%; with MCF7 breast, 81.4%; with HCT-116 colon it was 85.9%. Also, the figures for the growth in the assay with HCC-2998 colon and with KM12 colon were 119% and 100%, respectively.

Take `c1coc2occoc=2o1`: the growth is 98% in the assay on T-47D breast; 104% with BT-549 breast; 102% in the assay with MDA-MB-435 melanoma; 110% in the assay on SW-620 colon; 104% with MCF7 breast; 109% with HCT-116 colon. For the same compound, the growth was 108% with HCC-2998 colon and 106% with KM12 colon.

As to `C[C@@H]1C[C@H]2C(=O)O[C@@H](C)[C@H](NC(=O)[C@H](Cc3cc(F)cc(F)c3)NC(=O)Nc3ccc(C4CC4)cc3F)C(=O)N3CCC[C@H]3C(=O)N3CCCC[C@H]3C(=O)N[C@@H](C)C(=O)N2C1`, the growth in the assay on T-47D breast is 5.43% (active); in the assay with BT-549 breast, -1.76% (active); with MDA-MB-435 melanoma, 3.38% (active); in the assay on SW-620 colon it was 27.7%; with MCF7 breast it was 12.7%; with HCT-116 colon, -4.75% (active). Moreover, the figures for the growth in the assay on HCC-2998 colon and in the assay on KM12 colon were -10.3% (active) and 15.6%, respectively.

In the case of `CC[C@@](C)(NC(=O)[C@H](C)NC(=O)CCNC(=O)C(C)(C)NC(=O)[C@H](C)NC(=O)[C@@H]1CCCN1C(=O)[C@@](C)(CC)NC(=O)[C@H](Cc1ccccc1)NC(=O)C1CCCN1C(=O)C(C)(C)NC(=O)C1CCCN1C(=O)C(C)(C)NC(C)=O)C(=O)NCCC(=O)N[C@@H](CC(C)C)C(=O)NC(C)(C)C(=O)NCCC(=O)N[C@@H](CC(C)C)C(=O)NC(C)(C)C(=O)NC(C)(C)C(=O)N[C@@H](CC(C)C)C(=O)NCCC(=O)NCO` (some centres not stated), the growth in the assay with T-47D breast was -66.9% (active); in the assay on BT-549 breast it was -97.3% (active); in the assay with MDA-MB-435 melanoma, -89.2% (active); in the assay on SW-620 colon, -79.2% (active); in the assay on MCF7 breast it was -84.9% (active); in the assay on HCT-116 colon it was -94.6% (active). Further, the growth is -96.1% (active) in the assay on HCC-2998 colon and -94.8% (active) with KM12 colon.

On to `CC1(C)[C@@H](NOCCCN)CC[C@]2(C)[C@H]3C(=O)C=C4[C@@H]5C[C@](C)(C(=O)O)CC[C@]5(C)CC[C@@]4(C)[C@]3(C)CC[C@@H]12`, for which the growth in the assay on T-47D breast was -29.8% [100 µM] (active); in the assay with BT-549 breast it was -23.2% [100 µM] (active); with MDA-MB-435 melanoma, -59.1% [100 µM] (active); in the assay on SW-620 colon, -43.3% [100 µM] (active); in the assay with MCF7 breast, -25.2% [100 µM] (active); in the assay on HCT-116 colon it was -87.4% [100 µM] (active). Moreover, the growth in the assay with HCC-2998 colon was -50% [100 µM] (active); in the assay on KM12 colon, -65.8% [100 µM] (active).

Consider `CCOC(=O)c1nc2c3ccccc3ccn2c1C(=O)OC`, for which the growth in the assay on T-47D breast is 76.4%; with BT-549 breast, 97%; in the assay on MDA-MB-435 melanoma it was 96.5%; in the assay with SW-620 colon, 100%; with MCF7 breast it was 97.6%; in the assay on HCT-116 colon, 97.5%. Further, the growth was 91.1% with HCC-2998 colon and 107% in the assay with KM12 colon.

`Cn1cc(-c2noc(C(=O)c3cn(C)c4ncccc34)n2)c2ccccc21`: the growth is 46% with T-47D breast; 98.3% with BT-549 breast; 72.9% with MDA-MB-435 melanoma; 95.5% in the assay with SW-620 colon; 34.8% with MCF7 breast; 98.7% in the assay with HCT-116 colon. Besides, the growth in the assay on HCC-2998 colon is 90.6%; with KM12 colon it was 52%.

On to `CC[C@]12C=CCN3CC[C@@]4(c5ccc(OC)cc5N(C)[C@H]4[C@@](O)(C(=O)OC)[C@@H]1OC(=O)CCC(=O)O[C@H]1CC[C@H]4[C@@H]5CCC6=CC(=O)CC[C@@H]6[C@H]5CC[C@]14C)[C@@H]32`, for which the growth is 21.6% [100 µM] in the assay with T-47D breast; -8.65% [100 µM] (active) in the assay with BT-549 breast; 7.01% [100 µM] (active) with MDA-MB-435 melanoma; 11.1% [100 µM] in the assay with SW-620 colon; 11.7% [100 µM] in the assay on MCF7 breast; 3.76% [100 µM] (active) in the assay with HCT-116 colon. Further, the results for the growth in the assay with HCC-2998 colon and in the assay on KM12 colon were 3.12% [100 µM] (active) and 6.43% [100 µM] (active), respectively.
